Data as given in PubChem BioAssay (NCATS).
Results filed as inconclusive are left out. Active and inactive are the calls of the source. Calls follow the shape of the dose curve; as a rule, active = well fitted inhibition curve with a large enough effect; inconclusive = small, poorly fitted or top-dose-only effect; inactive = flat fitted curve, though single readings scatter.

Columns and labels:
Assay in all cases: qHTS profiling for inhibitors of Plasmodium falciparum proliferation (AID 504749); also: nearly all actives have a fitted effect of over 60% in size
Settings in all cases: P. falciparum in erythrocytes, SYBR Green DNA, 72 h; series mostly up to 28.7 µM
CP297 = system: CP297
How it was run: (§1)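 Infected RBCs, 0.3% parasitemia/2.5% Hct final; cpd 72 h, 37 C, 5% CO2; lysis buffer with saponin/triton/SYBR Green I, o/n RT dark; FI 485/535; norm. to artemisinin (0.29 uM) and DMSO.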

CP315 = system: CP315
How it was run: as §1

CP335 = system: CP335
How it was run: as §1

DIV14 = system: DIV14
How it was run: as §1

DIV17 = system: DIV17
How it was run: as §1

Dd2 = system: Dd2
How it was run: as §1

ECU = system: ECU
How it was run: as §1

FAB9 = system: FAB9
How it was run: as §1

GB4 = system: GB4
How it was run: as §1

HB3 = system: HB3
How it was run: as §1

CP286 = system: CP286
How it was run: as §1

DIV30 = system: DIV30
How it was run: as §1

ICS = system: ICS
How it was run: as §1

CP268 = system: CP268
How it was run: as §1

CP305 = system: CP305
How it was run: as §1

CP329 = system: CP329
How it was run: as §1

DFO2036 = system: DFO2036
How it was run: as §1

CP269 = system: CP269
How it was run: as §1

CP291 = system: CP291
How it was run: as §1

CP325 = system: CP325
How it was run: as §1

Measured: Potency
Potency is read from the fitted curve at half-maximal effect.

CN(C)CCN(Cc1cccs1)c1ccccn1
inactive: CP315 | ECU | FAB9 | HB3
active: CP297 3.38 µM | CP335 8.49 µM | DIV14 6.75 µM | DIV17 6.01 µM | Dd2 3.98 µM | GB4 3.79 µM

CCc1cccc(N(C)C(N)=Nc2cccc3ccccc23)c1
inactive: CP315 | FAB9 | HB3
active: CP286 8.91 µM | DIV14 1.51 µM | DIV17 1.35 µM | DIV30 7.57 µM | Dd2 3.16 µM | ECU 7.94 µM | GB4 5.36 µM | ICS 2.82 µM

O=C1NCN(c2ccccc2)C12CCN(CCCC(c1ccc(F)cc1)c1ccc(F)cc1)CC2
active: CP268 8.49 µM | CP286 7.08 µM | CP305 7.57 µM | CP329 4.78 µM | CP335 4.78 µM | DFO2036 7.08 µM | DIV14 7.57 µM | DIV17 6.75 µM | Dd2 5.01 µM | ECU 5.62 µM | GB4 6.75 µM | HB3 7.08 µM | ICS 3.98 µM
inactive: FAB9

COCCOC(=O)C1=C(C)NC(C)=C(C(=O)OC(C)C)C1c1cccc([N+](=O)[O-])c1 (stereo unspecified)
active: CP335 4.78 µM | DIV14 13.5 µM | DIV17 13.5 µM | DIV30 12 µM | ICS 7.08 µM
inactive: CP329 | FAB9

COCCCC/C(=N\OCCN)c1ccc(C(F)(F)F)cc1
inactive: FAB9 | HB3
active: Dd2 7.94 µM

CCCC(C(=O)OCCN(CC)CC)(c1ccccc1)c1ccccc1
active: CP269 12 µM | CP286 12.6 µM | CP291 13.5 µM | CP335 8.49 µM | DIV14 8.49 µM | DIV17 7.57 µM | DIV30 13.5 µM | Dd2 14.1 µM | ECU 10 µM | GB4 10.7 µM | ICS 5.62 µM

CCOC(=O)C1=C(C)NC(C)=C(C(=O)OC)C1c1cccc([N+](=O)[O-])c1 (stereo unspecified)
inactive: CP315 | FAB9
active: HB3 11.2 µM

CN1C[C@H](C(=O)N[C@]2(C)O[C@@]3(O)[C@@H]4CCCN4C(=O)[C@H](Cc4ccccc4)N3C2=O)C[C@@H]2c3cccc4[nH]cc(c34)C[C@H]21
active: CP268 15.1 µM | CP269 8.49 µM | CP291 16.9 µM | CP297 4.26 µM | CP325 12 µM | CP335 8.49 µM | DIV14 0.675 µM | DIV17 0.426 µM | DIV30 0.757 µM | GB4 6.01 µM

COc1ccc(CCN(C)CCCC(C#N)(c2cc(OC)c(OC)c(OC)c2)C(C)C)cc1OC (stereo unspecified)
inactive: FAB9
active: DIV17 13.5 µM | Dd2 5.62 µM | ICS 7.94 µM

CCOC(=O)c1cnc2c(cnn2CC)c1NN=C(C)C
inactive: CP269 | CP291 | CP305 | CP315 | CP325 | CP329 | CP335 | DFO2036 | DIV30 | Dd2 | ECU | FAB9 | GB4 | HB3

Cc1nc2sccn2c(=O)c1CCN1CCC(=C(c2ccc(F)cc2)c2ccc(F)cc2)CC1
inactive: CP268 | CP305 | CP315 | CP325 | CP329 | FAB9
active: DIV17 16.9 µM | ICS 8.91 µM

CN(C)CCCN1c2ccccc2Sc2ccc(C(F)(F)F)cc21
active: DIV14 6.75 µM | DIV17 5.36 µM | ECU 12.6 µM | ICS 10 µM
inactive: CP268 | CP269 | CP291 | CP297 | CP305 | CP315 | CP325 | CP329 | FAB9 | HB3

Cc1nc2ccccn2c(=O)c1CCN1CCC(C(=O)c2ccc(F)cc2)CC1
inactive: CP268 | CP269 | CP297 | CP305 | CP315 | CP325 | CP329 | DFO2036 | ECU | FAB9 | HB3
active: DIV14 6.75 µM | ICS 8.91 µM

CN(C)CCCN1c2ccccc2Sc2ccccc21
inactive: CP297 | ECU | FAB9 | HB3
active: DIV14 1.81 µM | DIV17 2.87 µM | Dd2 3.16 µM

CCN(CC)CCNC(=O)c1cc(S(C)(=O)=O)ccc1OC
inactive: CP286 | CP335 | DFO2036 | Dd2 | ECU | FAB9 | HB3 | ICS

O=C(O)CN(CCN(CC(=O)O)CC(=O)O)CCN(CC(=O)O)CC(=O)O
inactive: CP269 | CP286 | CP297 | CP315 | CP325 | CP329 | CP335 | DFO2036 | DIV14 | DIV30 | Dd2 | ECU | FAB9 | HB3 | ICS

CNCCC(Oc1ccccc1OC)c1ccccc1 (stereo unspecified)
active: DIV14 4.78 µM | DIV17 8.49 µM | Dd2 6.31 µM
inactive: CP297 | CP315 | FAB9 | HB3

OC(CCN1CCCCC1)(c1ccccc1)C1CCCCC1 (stereo unspecified)
inactive: CP268 | CP269 | CP286 | CP297 | CP305 | CP315 | CP325 | CP329 | DFO2036 | FAB9 | GB4 | HB3

CN(C(=O)CCCOc1ccc2[nH]c(=O)ccc2c1)C1CCCCC1
inactive: CP268 | CP269 | CP286 | CP305 | CP315 | CP325 | CP329 | CP335 | DFO2036 | ECU | FAB9 | GB4 | HB3

CC(C)[N+](C)(CCOC(=O)C1c2ccccc2Oc2ccccc21)C(C)C
inactive: CP315 | DIV30

CCN(CC)CCOCCOC(=O)C1(c2ccccc2)CCCC1
active: CP268 15.1 µM | CP269 13.5 µM | CP286 12.6 µM | CP297 6.75 µM | CP305 13.5 µM | CP325 15.1 µM | CP335 9.53 µM | DFO2036 12.6 µM | DIV14 2.39 µM | DIV17 3.79 µM | DIV30 7.57 µM | Dd2 2.51 µM | ECU 11.2 µM | GB4 6.01 µM | HB3 12.6 µM | ICS 1.41 µM
inactive: CP315 | CP329

O=C(CCCN1CCC(O)(c2cccc(C(F)(F)F)c2)CC1)c1ccc(F)cc1
active: CP286 10 µM | CP335 9.53 µM | DFO2036 10 µM | DIV14 6.75 µM | DIV17 13.5 µM | Dd2 5.62 µM | ECU 2.24 µM | GB4 6.01 µM | HB3 12.6 µM | ICS 5.01 µM

C=CCc1ccccc1OCC(O)CNC(C)C (stereo unspecified)
inactive: FAB9
active: DIV14 8.49 µM | DIV17 8.49 µM | Dd2 7.94 µM | GB4 7.57 µM | ICS 11.2 µM

CN(C)C/C=C(/c1ccc(Br)cc1)c1cccnc1
active: Dd2 12.6 µM
inactive: CP268 | CP269 | CP286 | CP305 | CP315 | CP325 | CP329 | CP335 | DFO2036 | DIV17 | DIV30 | FAB9 | HB3

Fc1ccc(C(c2ccc(F)cc2)N2CCN(C/C=C/c3ccccc3)CC2)cc1
active: ECU 11.2 µM | HB3 11.2 µM | ICS 8.91 µM

CCCN1C[C@H](CSC)C[C@@H]2c3cccc4[nH]cc(c34)C[C@H]21
active: DIV17 7.57 µM | ICS 11.2 µM
inactive: CP269 | CP297 | CP305 | CP315 | CP325 | CP329 | DFO2036 | FAB9 | HB3

CCC(=O)c1ccc2c(c1)N(CCCN(C)C)c1ccccc1S2
inactive: CP297 | CP315 | ECU | HB3
active: DIV14 6.01 µM | DIV17 4.78 µM | Dd2 7.94 µM | ICS 8.91 µM

COC(=O)[C@@H](N)Cc1ccc(O)c(O)c1
inactive: CP268 | CP286 | CP291 | CP297 | CP305 | CP315 | CP325 | CP329 | DFO2036 | DIV30 | Dd2 | ECU | FAB9 | HB3 | ICS

COc1cc(C(=O)OCCCN2CCCN(CCCOC(=O)c3cc(OC)c(OC)c(OC)c3)CC2)cc(OC)c1OC
active: CP269 7.57 µM | CP286 10 µM | CP335 4.78 µM | DIV14 9.53 µM | DIV17 12 µM | Dd2 12.6 µM | ECU 8.91 µM | GB4 13.5 µM | ICS 8.91 µM

CC(C)COCC(CN(Cc1ccccc1)c1ccccc1)N1CCCC1 (stereo unspecified)
inactive: CP325 | CP329 | DIV14 | DIV17 | ECU | FAB9 | HB3

CN(C)CC[C@@H](c1ccc(Br)cc1)c1ccccn1
inactive: CP286 | CP305 | CP315 | CP325 | DFO2036 | ECU | FAB9 | HB3
active: DIV14 3.79 µM | DIV17 7.57 µM | Dd2 2.51 µM

CN(C)CC/C=C1\c2ccccc2COc2ccccc21
active: Dd2 8.91 µM
inactive: CP297 | CP315 | DFO2036 | ECU | FAB9 | HB3

CCN1CCc2nc(N)oc2CC1
inactive: CP269 | CP286 | CP291 | CP297 | CP305 | CP315 | CP325 | CP329 | CP335 | DFO2036 | DIV14 | DIV17 | DIV30 | Dd2 | ECU | FAB9 | GB4 | HB3 | ICS

NC(N)=NC(=O)Cc1c(Cl)cccc1Cl
inactive: CP268 | DIV14 | DIV17
active: CP329 6.01 µM | CP335 9.53 µM | DFO2036 10 µM | GB4 6.75 µM | ICS 7.94 µM

CCCCCCCC/C=C\CCCCCCCC(=O)NCc1ccc(O)c(OC)c1
inactive: CP268 | CP269 | CP297 | CP305 | CP315 | CP325 | CP329 | DIV17 | DIV30
active: Dd2 14.1 µM

c1cc(CN2CCCCC2)cc(OCCCNc2nc3ccccc3s2)c1
inactive: FAB9
active: Dd2 6.31 µM

CC(C)(C)c1ccc(C(=O)CCCN2CCC(OC(c3ccccc3)c3ccccc3)CC2)cc1
inactive: CP315
active: CP269 7.57 µM | CP286 8.91 µM | CP305 10.7 µM | CP335 6.75 µM | Dd2 10 µM | GB4 10.7 µM | ICS 4.47 µM

CCOC(=O)C1=C(C)NC(C)=C(C(=O)OC)C1c1cccc(Cl)c1Cl (stereo unspecified)
inactive: CP268 | CP269 | CP286 | CP297 | CP305 | CP315 | CP325 | DFO2036 | DIV14 | DIV17 | DIV30 | Dd2 | ECU | FAB9 | GB4 | HB3

NC(N)=N/N=C/c1c(Cl)cccc1Cl
active: CP286 11.2 µM | GB4 12 µM | ICS 8.91 µM

CC1=C(C)C(=O)C(CCCCC#CCCCC#CCO)=C(C)C1=O
active: CP286 11.2 µM | CP297 15.1 µM | CP335 13.5 µM | DIV14 5.36 µM | DIV17 6.01 µM | DIV30 7.57 µM | ECU 2.82 µM | GB4 7.57 µM | ICS 2.24 µM
inactive: FAB9
